Test results taken from the supplement of paper PMC10849652.
Of roughly 8,800 targets only a part is listed; those with a hit were picked by preference. About 0.5% of all pairs of compound and target were hits. Values without a mark were called inactive.

What follows are targets tested with CC1=C(C(CC(=O)N1)C2=CC=C(C=C2)C(F)(F)F)C(=O)NC3=C(C=C4C(=C3)C=NN4)F (assay: log2 fold change, soluble protein after heating vs DMSO (PISA); higher = thermal stabilisation; K562 lysate, 10 uM; active = over 0.2 and 3.5 SD of the protein, either way, in both replicates (recomputed)).
Method in brief: (§1)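 A 30 min treatment with 10 μM compound was applied to crude K562 extract at 1 mg/mL protein in PBS pH 7.4 with 1 mM MgCl2. Heating for 3 min spanned 48°C-58°C, after which aliquots were pooled, adjusted to 0.5% NP-40 at 4°C and spun at 21,000xg for 90 min. TMTpro 16plex LC-MS/MS of the supernatant, with channel sums equalised, gave values recorded as log-two fold change in thermal stability against solvent controls, from duplicates.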

Chain of UniProt Q9HCS7 (Q9HCS7 whole entry, looked up): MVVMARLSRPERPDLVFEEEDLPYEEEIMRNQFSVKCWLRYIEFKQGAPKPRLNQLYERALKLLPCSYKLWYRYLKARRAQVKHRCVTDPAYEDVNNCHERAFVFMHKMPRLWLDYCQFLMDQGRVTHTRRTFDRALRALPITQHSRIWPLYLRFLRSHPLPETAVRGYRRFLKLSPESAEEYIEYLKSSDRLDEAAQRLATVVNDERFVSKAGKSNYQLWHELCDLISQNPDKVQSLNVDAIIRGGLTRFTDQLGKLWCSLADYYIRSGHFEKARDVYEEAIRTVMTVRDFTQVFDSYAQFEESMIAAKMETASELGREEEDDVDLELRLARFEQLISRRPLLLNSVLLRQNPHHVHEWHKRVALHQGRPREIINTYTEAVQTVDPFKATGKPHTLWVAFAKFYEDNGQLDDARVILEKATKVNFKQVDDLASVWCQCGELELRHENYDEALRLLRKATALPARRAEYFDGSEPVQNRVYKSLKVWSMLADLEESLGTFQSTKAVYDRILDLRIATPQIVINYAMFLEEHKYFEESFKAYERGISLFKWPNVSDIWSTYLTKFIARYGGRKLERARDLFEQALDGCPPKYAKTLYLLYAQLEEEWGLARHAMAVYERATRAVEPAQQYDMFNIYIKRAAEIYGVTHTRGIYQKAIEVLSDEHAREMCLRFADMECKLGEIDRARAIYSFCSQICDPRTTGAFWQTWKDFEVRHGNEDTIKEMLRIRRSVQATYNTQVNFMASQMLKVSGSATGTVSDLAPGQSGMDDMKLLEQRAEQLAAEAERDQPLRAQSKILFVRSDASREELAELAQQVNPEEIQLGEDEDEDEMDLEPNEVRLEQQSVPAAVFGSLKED
Chain of UniProt A4D1P6 (A4D1P6 whole entry, looked up): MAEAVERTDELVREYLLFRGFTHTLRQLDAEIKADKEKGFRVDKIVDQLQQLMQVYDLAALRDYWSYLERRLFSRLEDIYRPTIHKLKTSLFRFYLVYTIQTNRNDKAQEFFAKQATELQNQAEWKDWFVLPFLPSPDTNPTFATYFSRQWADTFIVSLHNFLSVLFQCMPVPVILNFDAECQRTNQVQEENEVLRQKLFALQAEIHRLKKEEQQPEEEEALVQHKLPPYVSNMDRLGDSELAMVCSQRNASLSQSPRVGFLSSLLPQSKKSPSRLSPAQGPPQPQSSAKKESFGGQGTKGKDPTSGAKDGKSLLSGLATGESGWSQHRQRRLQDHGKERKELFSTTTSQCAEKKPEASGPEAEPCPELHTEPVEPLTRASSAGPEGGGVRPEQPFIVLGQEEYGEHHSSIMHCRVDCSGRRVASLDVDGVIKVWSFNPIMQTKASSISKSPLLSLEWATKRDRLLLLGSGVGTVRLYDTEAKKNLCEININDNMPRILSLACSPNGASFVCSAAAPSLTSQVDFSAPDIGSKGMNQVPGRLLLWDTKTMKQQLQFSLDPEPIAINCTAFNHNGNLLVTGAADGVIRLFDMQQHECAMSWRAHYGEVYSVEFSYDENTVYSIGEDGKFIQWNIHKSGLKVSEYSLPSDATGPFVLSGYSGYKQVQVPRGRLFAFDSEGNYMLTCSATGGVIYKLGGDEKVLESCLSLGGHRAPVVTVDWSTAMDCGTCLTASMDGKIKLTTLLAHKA
Chain of UniProt Q9P253 (Q9P253 whole entry, looked up): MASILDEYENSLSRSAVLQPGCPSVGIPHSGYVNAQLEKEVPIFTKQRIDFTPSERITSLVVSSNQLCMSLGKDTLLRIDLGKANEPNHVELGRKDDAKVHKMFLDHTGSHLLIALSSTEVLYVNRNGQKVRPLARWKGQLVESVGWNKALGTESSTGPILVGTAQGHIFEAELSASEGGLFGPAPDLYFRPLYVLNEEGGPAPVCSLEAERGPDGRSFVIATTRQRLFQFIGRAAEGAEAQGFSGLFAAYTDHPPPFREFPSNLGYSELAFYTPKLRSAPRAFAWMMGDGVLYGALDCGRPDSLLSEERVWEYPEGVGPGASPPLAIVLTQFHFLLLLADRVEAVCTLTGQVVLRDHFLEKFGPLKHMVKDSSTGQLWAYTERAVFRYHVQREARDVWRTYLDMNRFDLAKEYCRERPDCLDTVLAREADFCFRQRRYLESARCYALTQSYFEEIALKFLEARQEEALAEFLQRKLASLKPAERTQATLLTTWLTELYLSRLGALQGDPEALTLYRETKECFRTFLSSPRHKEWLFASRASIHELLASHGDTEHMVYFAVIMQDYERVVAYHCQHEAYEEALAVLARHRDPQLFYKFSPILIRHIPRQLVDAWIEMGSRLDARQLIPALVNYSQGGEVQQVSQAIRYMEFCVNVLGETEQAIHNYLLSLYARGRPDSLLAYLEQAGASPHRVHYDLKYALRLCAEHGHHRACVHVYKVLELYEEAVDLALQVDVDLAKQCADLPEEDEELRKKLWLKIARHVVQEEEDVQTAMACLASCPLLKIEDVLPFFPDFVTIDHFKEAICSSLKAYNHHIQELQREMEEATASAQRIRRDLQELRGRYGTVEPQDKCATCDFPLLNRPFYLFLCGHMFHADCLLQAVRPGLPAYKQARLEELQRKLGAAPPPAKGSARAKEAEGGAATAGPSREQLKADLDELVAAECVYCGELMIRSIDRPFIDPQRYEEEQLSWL
Chain of UniProt Q8IX07 (Q8IX07 whole entry, looked up): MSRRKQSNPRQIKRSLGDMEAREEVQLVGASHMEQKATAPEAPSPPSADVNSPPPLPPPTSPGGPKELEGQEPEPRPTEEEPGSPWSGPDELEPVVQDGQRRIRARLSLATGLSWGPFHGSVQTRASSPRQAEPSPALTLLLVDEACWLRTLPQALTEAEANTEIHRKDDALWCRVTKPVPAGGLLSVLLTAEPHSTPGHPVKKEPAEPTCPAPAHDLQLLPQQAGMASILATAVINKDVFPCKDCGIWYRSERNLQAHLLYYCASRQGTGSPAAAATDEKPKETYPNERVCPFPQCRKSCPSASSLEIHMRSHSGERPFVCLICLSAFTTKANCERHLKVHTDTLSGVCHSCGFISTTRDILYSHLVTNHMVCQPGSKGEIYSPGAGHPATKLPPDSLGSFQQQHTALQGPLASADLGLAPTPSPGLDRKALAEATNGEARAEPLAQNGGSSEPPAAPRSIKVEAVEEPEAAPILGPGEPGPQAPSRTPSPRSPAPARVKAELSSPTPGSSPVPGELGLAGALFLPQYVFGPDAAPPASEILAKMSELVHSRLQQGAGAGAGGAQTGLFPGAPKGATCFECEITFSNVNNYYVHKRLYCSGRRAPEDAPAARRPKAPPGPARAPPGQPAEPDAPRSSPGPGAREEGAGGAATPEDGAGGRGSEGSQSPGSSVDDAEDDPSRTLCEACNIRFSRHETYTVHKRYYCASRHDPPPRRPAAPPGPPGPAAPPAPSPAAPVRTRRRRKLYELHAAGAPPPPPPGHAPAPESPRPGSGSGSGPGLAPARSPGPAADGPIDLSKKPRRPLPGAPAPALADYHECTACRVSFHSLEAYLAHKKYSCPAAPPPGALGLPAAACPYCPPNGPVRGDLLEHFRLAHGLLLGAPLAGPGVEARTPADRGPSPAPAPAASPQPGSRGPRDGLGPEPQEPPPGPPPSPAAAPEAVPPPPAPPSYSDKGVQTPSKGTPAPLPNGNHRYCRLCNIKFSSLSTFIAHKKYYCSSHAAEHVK
Chain of UniProt Q7Z739 (Q7Z739 whole entry, looked up): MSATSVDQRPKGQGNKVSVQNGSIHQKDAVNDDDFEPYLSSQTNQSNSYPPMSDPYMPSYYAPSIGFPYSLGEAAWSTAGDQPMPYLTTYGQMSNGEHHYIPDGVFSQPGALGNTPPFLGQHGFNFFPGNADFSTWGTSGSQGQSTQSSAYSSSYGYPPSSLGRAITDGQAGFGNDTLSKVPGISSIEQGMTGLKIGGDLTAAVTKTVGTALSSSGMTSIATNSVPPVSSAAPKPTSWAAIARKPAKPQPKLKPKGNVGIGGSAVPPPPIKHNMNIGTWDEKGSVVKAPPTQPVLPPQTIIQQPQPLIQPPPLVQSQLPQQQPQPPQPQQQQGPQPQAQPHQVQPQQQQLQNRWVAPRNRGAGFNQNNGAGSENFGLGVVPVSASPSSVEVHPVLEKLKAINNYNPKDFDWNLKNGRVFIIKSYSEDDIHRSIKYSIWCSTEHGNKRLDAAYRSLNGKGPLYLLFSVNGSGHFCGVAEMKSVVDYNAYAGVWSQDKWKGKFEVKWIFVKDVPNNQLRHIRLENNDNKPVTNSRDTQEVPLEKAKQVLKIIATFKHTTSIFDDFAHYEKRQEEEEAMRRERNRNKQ
Chain of UniProt P22695 (P22695 whole entry, looked up): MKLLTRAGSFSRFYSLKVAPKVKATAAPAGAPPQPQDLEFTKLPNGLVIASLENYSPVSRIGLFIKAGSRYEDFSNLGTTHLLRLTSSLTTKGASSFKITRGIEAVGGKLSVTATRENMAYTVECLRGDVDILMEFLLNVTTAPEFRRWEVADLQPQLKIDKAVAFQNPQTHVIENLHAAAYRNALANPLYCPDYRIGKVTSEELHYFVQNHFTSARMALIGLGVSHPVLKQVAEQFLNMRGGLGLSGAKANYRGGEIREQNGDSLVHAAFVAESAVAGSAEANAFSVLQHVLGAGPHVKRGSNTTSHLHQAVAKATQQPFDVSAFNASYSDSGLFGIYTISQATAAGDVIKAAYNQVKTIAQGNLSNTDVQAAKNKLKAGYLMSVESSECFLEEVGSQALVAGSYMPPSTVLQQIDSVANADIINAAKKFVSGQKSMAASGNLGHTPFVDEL
Chain of UniProt O00258 (O00258 whole entry, looked up): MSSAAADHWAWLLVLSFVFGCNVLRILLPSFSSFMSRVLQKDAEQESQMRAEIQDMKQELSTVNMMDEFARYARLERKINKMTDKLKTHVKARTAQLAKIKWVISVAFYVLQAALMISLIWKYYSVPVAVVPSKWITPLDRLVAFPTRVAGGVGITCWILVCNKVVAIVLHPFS

Row | Target | log2 fold change
1 | VPS54 (UniProt Q9P1Q0) | 0.038
2 | WDR45 isoform 2 (UniProt Q9Y484) | 0.014
3 | XAB2 (UniProt Q9HCS7) | 0.014
4 | YTHDF3 (UniProt Q7Z739) | 0.017
5 | XPO6 (UniProt Q96QU8) | -0.003
6 | WRB (UniProt O00258) | -0.025
7 | XPOT (UniProt O43592) | 0
8 | VPS18 (UniProt Q9P253) | 0.004
9 | WDR3 (UniProt Q9UNX4) | 0.015
10 | USP8 (UniProt P40818) | 0.004
11 | ZFPM1 (UniProt Q8IX07) | 0.01
12 | VRK2 (UniProt Q86Y07) | -0.036
13 | WDR91 (UniProt A4D1P6) | -0.013
14 | WDR20 isoform 7 (UniProt Q8TBZ3) | 0.087
15 | YRDC (UniProt Q86U90) | -0.006
16 | UQCRC2 (UniProt P22695) | -0.001

Each target was assayed with CC1=C(C2=C(C=C1)C(=O)C3=CC=CC=C3N2CCCN)C in the same assay as above.
Method in brief: as §1

Row | Target | log2 fold change
17 | USP9X (UniProt Q93008) | 0.009
18 | ZMYM1 (UniProt Q5SVZ6) | -0.008
19 | ZNF598 isoform 3 (UniProt Q86UK7) | 0.005
20 | VAV1 (UniProt P15498) | -0.034
21 | WDR7 (UniProt Q9Y4E6) | -0.013
22 | VPS11 (UniProt Q9H270) | 0.031
23 | ZNF318 (UniProt Q5VUA4) | 0.038
24 | VAC14 (UniProt Q08AM6) | 0.005
25 | VPS41 (UniProt P49754) | 0.014
26 | ZNHIT6 (UniProt Q9NWK9) | -0.02
27 | ZZEF1 (UniProt O43149) | -0.063
28 | VPS16 (UniProt Q9H269) | -0.029
29 | ZHX1 (UniProt Q9UKY1) | -0.144
30 | ZC3H13 (UniProt Q5T200) | 0.046
31 | VRK1 (UniProt Q99986) | 0.007
32 | VPS54 (UniProt Q9P1Q0) | 0.04

Row | Target | log2 fold change
33 | WDR45 isoform 2 (UniProt Q9Y484) | 0.028
34 | XAB2 (UniProt Q9HCS7) | -0.032
35 | YTHDF3 (UniProt Q7Z739) | 0.074
36 | XPO6 (UniProt Q96QU8) | -0.024
37 | WRB (UniProt O00258) | -0.141
38 | XPOT (UniProt O43592) | 0.013
39 | VPS18 (UniProt Q9P253) | -0.046
40 | WDR3 (UniProt Q9UNX4) | -0.032
41 | USP8 (UniProt P40818) | -0.007
42 | ZFPM1 (UniProt Q8IX07) | 0.003
43 | VRK2 (UniProt Q86Y07) | -0.026
44 | WDR91 (UniProt A4D1P6) | -0.009
45 | WDR20 isoform 7 (UniProt Q8TBZ3) | 0.044
46 | YRDC (UniProt Q86U90) | -0.015
47 | UQCRC2 (UniProt P22695) | 0.012

These targets were tested with CC1=C(C=C(C=C1)NC(=O)C2=CC(=CC=C2)C(C)(C)C#N)NC3=CC4=C(C=C3)N=CN(C4=O)C in the same assay as above.
Method in brief: as §1

Row | Target | log2 fold change
48 | USP9X (UniProt Q93008) | -0.021
49 | ZMYM1 (UniProt Q5SVZ6) | 0.001
50 | ZNF598 isoform 3 (UniProt Q86UK7) | -0.001
51 | VAV1 (UniProt P15498) | -0.078
52 | WDR7 (UniProt Q9Y4E6) | 0.037
53 | VPS11 (UniProt Q9H270) | 0.026
54 | ZNF318 (UniProt Q5VUA4) | -0.036
55 | VAC14 (UniProt Q08AM6) | 0.003
56 | VPS41 (UniProt P49754) | 0.005
57 | ZNHIT6 (UniProt Q9NWK9) | 0.032
58 | ZZEF1 (UniProt O43149) | 0.023
59 | VPS16 (UniProt Q9H269) | 0.019
60 | ZHX1 (UniProt Q9UKY1) | -0.053
61 | ZC3H13 (UniProt Q5T200) | 0.08
62 | VRK1 (UniProt Q99986) | -0.015
63 | VPS54 (UniProt Q9P1Q0) | 0.144

Row | Target | log2 fold change
64 | WDR45 isoform 2 (UniProt Q9Y484) | -0.04
65 | XAB2 (UniProt Q9HCS7) | 0.013
66 | YTHDF3 (UniProt Q7Z739) | -0.334 (active)
67 | XPO6 (UniProt Q96QU8) | 0.028
68 | WRB (UniProt O00258) | 0.063
69 | XPOT (UniProt O43592) | 0.016
70 | VPS18 (UniProt Q9P253) | -0.004
71 | WDR3 (UniProt Q9UNX4) | -0.021
72 | USP8 (UniProt P40818) | -0.001
73 | ZFPM1 (UniProt Q8IX07) | 0.033
74 | VRK2 (UniProt Q86Y07) | -0.021
75 | WDR91 (UniProt A4D1P6) | -0.046
76 | WDR20 isoform 7 (UniProt Q8TBZ3) | 0.058
77 | YRDC (UniProt Q86U90) | 0.021
78 | UQCRC2 (UniProt P22695) | 0.029
